The list is not random: actives were taken first. Their share in the collection is about 2.3%.
ERp5 block – blocks human ERp5 reductase activity on insulin; Q15084; ERp5 insulin aggregation, absorbance 650 nm, 90 min; AID 651711; hit rate 0.05% among 350,000; inhibition, % at 9.99 µM;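 active means mean replicate inhibition above about 25%, with every replicate also reaching it, limit read from the data, passing the limit was not always enough; inconclusive means only one of those two criteria met; inactive means neither criterion met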
SIRT5 block – inhibitors of human sirtuin-5 desuccinylase | AID 652115 | Purified SirT5, succinyl-peptide AMC, trypsin-coupled fluorescence | hit rate 1.1% among 330,000 | inhibition, % at 15 µM; in the data active means inhibition above about 15%; inconclusive means no clear call, values can overlap the other calls
Target sequence (Q9NXA8 whole entry, looked up): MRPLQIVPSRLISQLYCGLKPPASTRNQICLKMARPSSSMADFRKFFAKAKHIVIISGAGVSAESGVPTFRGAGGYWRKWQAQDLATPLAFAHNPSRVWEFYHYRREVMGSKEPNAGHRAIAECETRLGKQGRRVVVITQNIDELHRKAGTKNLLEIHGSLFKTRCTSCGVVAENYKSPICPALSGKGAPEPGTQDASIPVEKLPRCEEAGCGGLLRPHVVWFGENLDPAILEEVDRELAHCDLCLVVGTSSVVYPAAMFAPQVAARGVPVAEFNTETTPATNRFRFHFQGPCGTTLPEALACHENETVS
Rtt109 Vps75 – blocks Candida albicans Rtt109/Vps75 acetyltransferase activity. Q5AAJ8. purified Rtt109/Vps75, ThioGlo CoA-SH fluorescence, 4 h. inhibition, % at 34.9 µM. hit rate 0.16% among 330,000;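 active means inhibition of at least 50% in every replicate; inconclusive means best replicate reaches 50% inhibition but some replicates fall short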
PDI inh – PDI (human) enzyme inhibition; PDI insulin aggregation turbidity, A650, 90 min; AID 588391; inhibition, % at 10 µM; P07237; hit rate 0.052% among 350,000;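 active means mean inhibition across replicates of 30% or more, whatever share of single replicates reach that level; inconclusive means mean inhibition below 30% while every single replicate reaches 30%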
DENV2 CPE – protects cells from dengue virus 2 cytopathic effect. DENV2-infected cells, cytopathic effect rescue, plate reader. CPE inhibition, % at 9.99 µM. hit rate 1.7% among 350,000. AID 651640; in the data active means CPE inhibition above about 20%, passing the limit was not always enough; inconclusive means no clear call, values can overlap the other calls; tested in BHK-21 cells
Numbers stand for hits; i = inactive; ? = inconclusive; nt = no result given; ! = a repeat was not active.

SMILES	ERp5 block	SIRT5 block	Rtt109 Vps75	PDI inh	DENV2 CPE
CC(=O)N(C)C[C@H]1Oc2ncc(C3=CCCC3)cc2C(=O)N([C@@H](C)CO)C[C@H]1C	i	i	nt	nt	i
Cc1cccc(-c2ccc([C@@H]3[C@@H](CO)N4CCCCN(C(=O)NC(C)C)C[C@@H]34)cc2)c1	i	i	nt	nt	i
CC(C)(C)[C@@H]1C=C(C(=O)N2CCN(Cc3ccc4c(c3)OCO4)CC2)O[C@H](OCc2ccc(CO)cc2)C1	i	i	i	i	33.7!
C[C@H]1CN([C@@H](C)CO)S(=O)(=O)c2ccc(C3=CCCCC3)cc2O[C@@H]1CN(C)Cc1ccncc1	i	i	nt	nt	i
CCCS(=O)(=O)c1c(S(=O)(=O)CCC)c2c(N)cccn2c1C(=O)c1ccc(Br)cc1	nt	nt	i	i	nt
CN(C)Cc1csc(NC(=O)Nc2cccc(Cl)c2)n1	i	nt	nt	i	i
CCOC(=O)c1c(-c2ccc(C)cc2)csc1NC(=O)CCN1CC(C)OC(C)C1 (configuration not stated)	i	20	i	i	i
Cc1cc(C)n(CCC(=O)N2c3ccccc3CC2C)n1 (configuration not stated)	i	16.5	i	i	i
CN(C[C@H]1N[C@@H](CO)[C@H]1c1ccc(-c2cccc(F)c2)cc1)C(=O)C1CCC1	i	i	nt	nt	i
C[C@H](CO)N1C[C@H](C)[C@@H](CN(C)S(=O)(=O)c2ccc(F)cc2)Oc2cc(C#Cc3ccc(F)cc3)ccc2S1(=O)=O	i	23	nt	nt	i
O=C(NC1CCCC1)C(c1ccco1)N1CCN(c2c(Cl)cncc2Cl)CC1 (configuration not stated)	i	i	nt	nt	24
Cc1ccccc1S(=O)(=O)N1CC[C@H]2[C@@H](CO)N(C)c3ccc(Br)cc3[C@H]21	nt	nt	nt	nt	143
CN(C(=O)c1ccc(N2CCCCC2)c([N+](=O)[O-])c1)C1(C)CCS(=O)(=O)C1 (configuration not stated)	i	i	53	i	i
COc1ccc(CN2CCC[C@]3(N[C@H](c4ccc(C)cc4)[C@@H]4C(=O)N(Cc5ccccc5)C(=O)[C@@H]43)C2=O)cc1	i	i	nt	i	24.7
COc1ccccc1-c1ccc2c(c1)O[C@@H](CN(C)S(=O)(=O)c1ccccc1)[C@@H](C)CN([C@H](C)CO)S2(=O)=O	i	i	nt	nt	i
CC(C)CC#Cc1cnc2c(c1)C(=O)N([C@@H](C)CO)C[C@@H](C)[C@H](CN(C)Cc1ccc3c(c1)OCO3)O2	i	i	nt	nt	i
O=S(=O)(c1ccc(F)cc1)N1CC[C@H]2[C@H](CO)Nc3ccc(-c4ccc(F)cc4)cc3[C@H]21	nt	nt	nt	nt	i
CCCC#Cc1ccc2c(c1)O[C@@H](CN(C)C(=O)NC(C)C)[C@@H](C)CN([C@H](C)CO)S2(=O)=O	i	i	nt	nt	i
Cn1cccc1CN1CCC[C@]2(N[C@H](c3ccccc3)[C@@H]3C(=O)N(Cc4ccccc4)C(=O)[C@@H]32)C1=O	i	i	nt	i	41
O=C(C[C@H]1CC[C@@H]2[C@H](COC[C@H](O)CN2C(=O)c2ccccc2)O1)N1CCc2ccccc2C1	i	i	nt	nt	28
C[C@@H]1CCCCO[C@@H](CN(C)S(=O)(=O)c2ccc(F)cc2)[C@@H](C)CN([C@@H](C)CO)C(=O)c2cc(NS(=O)(=O)c3cn(C)cn3)ccc2O1	i	i	nt	nt	i
O=C(C[C@H]1CC[C@H](NC(=O)c2cccnc2)[C@@H](CO)O1)NCc1ccc(Cl)c(Cl)c1	i	i	nt	nt	i
NS(=O)(=O)c1cc(C(=O)NC2CCSc3ccccc32)ccc1Cl (configuration not stated)	i	43	i	i	i
C[C@H](CO)N1C[C@H](C)[C@H](CN(C)Cc2ccc(C(=O)Nc3ccccc3N)cc2)Oc2ccc(NC(=O)Cc3cn(C)c4ccccc34)cc2C1=O	i	23	nt	nt	i
CC1CCN(S(=O)(=O)c2ccc(C(=O)Nc3nnc(-c4ccco4)o3)cc2)CC1	i	i	i	i	90
O=C(CCNC(=O)C1CCN(S(=O)(=O)c2ccccc2)CC1)NCc1ccccn1	i	i	i	i	i
Cc1ccc(Nc2nnc(SCC(=O)c3c(N)n(C4CC4)c(=O)[nH]c3=O)s2)cc1C	i	i	i	i	i
CC=Cc1ccc2n(c1=O)C[C@H]1[C@H](CO)[C@@H](C(=O)Nc3nccs3)N(C(=O)CC)[C@@H]21 (mixture of isomers)	i	i	nt	nt	58
